Test results taken from PubChem BioAssay (NCATS).
Inconclusive results are not listed. Active and inactive are the calls of the source. Calls come from the whole dose curve; as a rule, active = well fitted inhibition curve with a large enough effect; inconclusive = small, poorly fitted or top-dose-only effect; inactive = flat fitted curve, though single readings scatter.

Legend:
Test in all cases: qHTS profiling for inhibitors of Plasmodium falciparum proliferation (AID 504749); note: nearly all actives have a fitted effect of over 60% in size
Conditions in all cases: P. falciparum in erythrocytes, SYBR Green DNA, 72 h; series mostly up to 28.7 µM
P93_24 = tested on: P93_24
Method in brief: (§1)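 P. falciparum-infected erythrocytes (0.3% parasitemia, 2.5% hematocrit final) were exposed to compounds for 72 h at 37 C in 5% CO2, then lysed with SYBR Green buffer overnight at room temperature; parasite DNA fluorescence was normalized to artemisinin and DMSO controls.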

P94_40 = tested on: P94_40
Method in brief: as §1

PAD = tested on: PAD
Method in brief: as §1

PC15 = tested on: PC15
Method in brief: as §1

PC26 = tested on: PC26
Method in brief: as §1

PC49 = tested on: PC49
Method in brief: as §1

SC27B = tested on: SC27B
Method in brief: as §1

TAB109 = tested on: TAB109
Method in brief: as §1

TAB113 = tested on: TAB113
Method in brief: as §1

TAB165 = tested on: TAB165
Method in brief: as §1

Measured: Potency
Potency is the fitted concentration of half-maximal effect.

CCn1cc(C(=O)O)c(=O)c2cnc(N3CCNCC3)nc21
inactive: all assays above

Cc1cc(O)cc2c1O[C@](C)(CCC[C@H](C)CCC[C@H](C)CCCC(C)C)CC2
inactive: all assays above

COc1ccc(Cl)cc1C(=O)NCCc1ccc(S(=O)(=O)NC(=O)NC2CCCCC2)cc1
inactive: all assays above

O=c1cc[nH]c(=S)[nH]1
inactive: all assays above

CCCOC(=O)c1ccccc1
inactive: all assays above

Cc1cccc(Nc2cc(Cl)nc(SCC(=O)O)n2)c1C
inactive: all assays above

O=C(O)c1ccccc1-c1ccc(C(F)(F)F)cc1
inactive: all assays above

COc1ccc(S(=O)(=O)Nc2nnc(CC(C)C)s2)cc1
inactive: all assays above

CCCCc1ncc(/C=C(\Cc2cccs2)C(=O)O)n1Cc1ccc(C(=O)O)cc1
inactive: all assays above

O=C1NS(=O)(=O)c2ccccc21
inactive: all assays above

CCN(CC)CCNC(=O)c1cc(Cl)c(N)cc1OC
inactive: all assays above

C[C@@H]1CN(c2c(F)c(F)c3c(=O)c(C(=O)O)cn(C4CC4)c3c2F)C[C@H](C)N1
inactive: all assays above

O=Cc1ccccc1C=O
inactive: all assays above

Cc1cc(C(C#N)c2ccc(Cl)cc2)c(Cl)cc1NC(=O)c1cc(I)cc(I)c1O (centres undefined)
inactive: all assays above

O=C(O)c1ccccc1O
inactive: all assays above

CCOC(=O)[C@H](CCc1ccccc1)N[C@@H](C)C(=O)N1C(=O)N(C)C[C@H]1C(=O)O
inactive: all assays above

O=C(O)COc1nn(Cc2ccccc2)c2ccccc12
inactive: all assays above

CC(C)(C)NCC(O)COc1ccc(NC(=O)NC2CCCCC2)cc1 (centres undefined)
inactive: all assays above

C#CCN(C)Cc1ccccc1
inactive: all assays above

CCCCCCCCCCCCCCCCCCOCC(O)CO (centres undefined)
inactive: all assays above

CCCc1c(OCCCCc2nn[nH]n2)ccc(C(C)=O)c1O
not listed: PC49
inactive: all other assays above

O=C(Oc1ccccc1C(=O)O)c1ccccc1O
inactive: all assays above

O=C(O)c1ccccn1
inactive: all assays above

NCC(=O)CCC(=O)O
inactive: all assays above

CCN(CC)CCNC(=O)c1c(C)[nH]c(/C=C2\C(=O)Nc3ccc(F)cc32)c1C
active: P93_24 6310 nM | P94_40 7940 nM | PAD 5010 nM | PC15 8910 nM | PC26 5360 nM | SC27B 12600 nM | TAB109 8910 nM | TAB113 10000 nM | TAB165 7080 nM

NC(CSCC(=O)O)C(=O)O (centres undefined)
inactive: all assays above

C=Cc1c(C)c2cc3[nH]c(cc4nc(cc5nc(cc1[nH]2)C(C)=C5CCC(=O)O)C(CCC(=O)O)=C4C)c(C)c3C=C
inactive: all assays above

O=C(O)[C@@H]1CSCN1
inactive: all assays above

CCCCCCCCCCCCCCCC(=O)NCCO
inactive: all assays above

O=C1NC(=O)[C@@]2(CCOc3ccc(F)cc32)N1
inactive: all assays above

Cc1cccc(C)c1NC(=O)CN(CC(=O)O)CC(=O)O
inactive: all assays above

O=C(CCCN1CCN(c2ccccn2)CC1)c1ccc(F)cc1
inactive: all assays above

COc1ccc2c(c1)C(=O)N(CCc1ccc(S(=O)(=O)NC(=O)NC3CCCCC3)cc1)C(=O)C2(C)C
inactive: all assays above

CC(=O)NC(Cc1ccccc1)C(=O)O (centres undefined)
inactive: all assays above

Cc1ncc(COP(=O)(O)O)c(C=O)c1O
inactive: all assays above

COC(=O)C1=C(C)NC(C)=C(C(=O)OC)C1c1ccccc1[N+](=O)[O-]
inactive: all assays above

NS(=O)(=O)c1cc2c(cc1Cl)NC(CSCc1ccccc1)=NS2(=O)=O
inactive: all assays above

CCCCOc1cc(C(=O)OCCN(CC)CC)ccc1N
inactive: all assays above

CCCCOC(=O)c1ccc(O)cc1
inactive: all assays above

CCCCN1CCCC[C@H]1C(=O)Nc1c(C)cccc1C
inactive: all assays above

Nc1nc2c(ncn2CCC(CO)CO)c(=O)[nH]1
inactive: all assays above

C[C@](N)(Cc1ccc(O)cc1)C(=O)O
inactive: all assays above

Cc1cc(N)c2ccccc2[n+]1CCCCCCCCCC[n+]1c(C)cc(N)c2ccccc21
active: P93_24 70.8 nM | P94_40 7080 nM | PAD 2240 nM | PC15 282 nM | PC26 510 nM | PC49 126 nM | SC27B 0.0316 nM | TAB109 4470 nM | TAB113 126 nM | TAB165 100 nM

CC1=C(/C=C/C(C)=C/C=C/C(C)=C/C(=O)O)C(C)(C)CCC1
inactive: all assays above

Cc1cc(CC(=O)O)n(C)c1C(=O)c1ccc(Cl)cc1
inactive: all assays above

O=c1[nH]c(=O)c2[nH]c(=O)[nH]c2[nH]1
not listed: TAB113
inactive: all other assays above

CNC(=O)Oc1ccc2c(c1)[C@]1(C)CCN(C)[C@@H]1N2C
active: P93_24 1580 nM | P94_40 1580 nM | PAD 1410 nM | PC15 1780 nM | PC49 2000 nM | TAB109 2240 nM | TAB165 1580 nM

CC1(C)OC(=O)NC1=O
inactive: all assays above
